Measured values taken from PubChem BioAssay (NCATS).
Inconclusive results are not listed. A call without a number means that no potency is given here. Active and inactive are the calls of the source. Calls come from the whole dose curve; as a rule, active = well fitted inhibition curve with a large enough effect; inconclusive = small, poorly fitted or top-dose-only effect; inactive = flat fitted curve, though single readings scatter.

Test: qHTS for Inhibitors of Plasmodium falciparum (7G8) proliferation (AID 504316); note: nearly all actives have a fitted effect of over 65% in size
Settings: P. falciparum 7G8 in erythrocytes, SYBR Green DNA, 72 h; series mostly up to 6.7 µM
In short: (§1)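 Parasite growth measured as SYBR Green DNA fluorescence (ex 485, em 535 nm) after overnight lysis following 72 h culture at 37 °C, 0.3% parasitemia, 2.5% hematocrit. Values normalized against DMSO and 0.29 uM artemisinin controls, with plate-stack correction.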
Potency is the fitted concentration of half-maximal effect.

Structure (SMILES)	Potency
COC(=O)C1=C(C(=O)OC)[C@@H]2Nc3ccccc3[C@@]23C[C@@H](C(=O)OC)N(C(=O)c2ccco2)C3=N1	inactive
COC(=O)C1=C(C(=O)OC)[C@@H]2N(Cc3ccccc3)c3ccccc3[C@@]23C[C@@H](C(=O)OC)N(S(=O)(=O)c2c(C)noc2C)C3=N1	1.69 µM (active)
COC(=O)[C@@H](NC(=O)N1CCc2nc(-c3ccc(OC)cc3C)c3c(c2C1)CO[C@@H](c1ccccc1)C3)C(C)C	1.69 µM (active)
COC(=O)N1C(/C=C/C=C/c2ccc(OC)cc2)=Cc2ccccc2C1CC(C)=O (centres undefined)	1.51 µM (active)

Test: qHTS for Inhibitors of Plasmodium falciparum (HB3) proliferation (AID 504318); note: nearly all actives have a fitted effect of over 60% in size
Settings: P. falciparum HB3 in erythrocytes, SYBR Green DNA, 72 h; series mostly up to 7.21 µM
In short: as §1

Structure (SMILES)	Potency
COC(=O)CCC(=O)OC1(C)C(=O)C=C2C=C(C3CC3)N(C3CC3)C=C2C1=O (centres undefined)	inactive
CCCCc1nc2c(c3c1C[C@H](C)OC3)CN(C(=O)Cc1cccc(OC)c1)CC2	inactive
C=CCNC(=O)N1CCc2nc(COc3ccccc3)c3c(c2C1)CO[C@@H](C)C3	inactive
C[C@H]1Cc2c(-c3ccccc3)nc3c(c2CO1)CN(C(=O)c1cc(I)ccc1F)CC3	inactive
COC(=O)C1=C(C(=O)OC)[C@@H]2N(Cc3ccccc3)c3ccccc3[C@@]23C[C@@H](C(=O)OC)N(C(=O)COCc2ccccc2)C3=N1	inactive
CCCCc1nc2c(c3c1C[C@H](C)OC3)CN(C(=O)NCCCC(=O)OCC)CC2	inactive
COC(=O)[C@H]1[C@@H](C)N(Cc2ccccc2)C(=O)N[C@H]1c1ccccc1	inactive
COC(=O)C1=C(C(=O)OC)[C@@H]2N(C)c3ccc(OC)cc3[C@@]23C[C@@H](C(=O)OC)N(S(=O)(=O)c2ccc(OC)cc2)C3=N1	inactive
CC#CCN1c2ccccc2[C@]23C[C@@H](C(=O)OC)N(C(=O)OCC)C2=NC(C(=O)OC)=C(C(=O)OC)[C@H]13	inactive
COC(=O)C1(C(=O)OC)CC(CO)C(=O)[C@@H]1c1ccccc1 (some centres undefined)	inactive
CC(C)CON=C1C[C@@H](O)[C@@H](O)[C@@H]2[C@H]3C(=O)N(C4CCCCC4)C(=O)[C@@H]3CC[C@H]12	inactive
CC#CCN1c2ccccc2[C@]23C[C@@H](C(=O)OC)N(C(=O)c4ccc(Br)cc4)C2=NC(C(=O)OC)=C(C(=O)OC)[C@H]13	inactive
C=CCN1c2ccccc2[C@]23C[C@@H](C(=O)OC)N(S(=O)(=O)c4cccs4)C2=NC(C(=O)OC)=C(C(=O)OC)[C@H]13	inactive
C=CCN1c2ccccc2[C@]23C[C@@H](C(=O)OC)N(C(=O)C4CCC4)C2=NC(C(=O)OC)=C(C(=O)OC)[C@H]13	inactive
O=C(C=Cc1ccc2c(c1)OCO2)c1ccccc1	inactive
COC(=O)CCC(=O)OC1(C)C(=O)C=C2C=C(C3CC3)N(c3ccccc3)C=C2C1=O (centres undefined)	inactive
COC(=O)[C@@H](NC(=O)N1CCc2nc(-c3ccccc3)c3c(c2C1)CO[C@@H](C)C3)C(C)C	inactive
C=C(C(C)=O)C(O)c1ccc2ccccc2c1 (centres undefined)	inactive
COc1cc2c(cc1OC)[C@@H]1O[C@](CCCCN3C(=O)c4ccccc4C3=O)(C2)Oc2cc(C)n(-c3ccccc3)c(=O)c21	1.2 µM (active)
C=CCN1c2ccccc2[C@]23C[C@@H](C(=O)OC)N(S(=O)(=O)CCCC)C2=NC(C(=O)OC)=C(C(=O)OC)[C@H]13	inactive
